According to the supplement of paper PMC7411640:
Where a name gives a salt, the structure may show the parent alone.

system: MDA-MB-468; assay: phospho-S6 immunofluorescence (DAPI-normalised), per-plate z-score; higher = higher phospho-S6 signal (less pathway suppression); conditions: co-treatment: GDC0941 450 nM; 24 h
Procedure: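 GPCR-targeted compound library (MedChemExpress HY-L006) tested on MDA-MB-468 PTEN-null TNBC cells in 384-well plates at 0.1, 1 or 10 uM, combined with vehicle, GDC0941 450 nM or lapatinib 1 uM, for 24 h. Phospho-S6 (S240/244) immunofluorescence normalised to DAPI and expressed as a per-plate z-score; values are the mean of biological triplicates.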

SMILES | phospho-S6 immunofluorescence (z-score)
Cc1ccccc1C(=O)Nc1ccc(C(=O)N2CCCC(O)c3cc(Cl)ccc32)c(C)c1 (centres undefined) [Tolvaptan] (compound 10 µM) | 0.01
COc1cc2nc(N(C)CCCNC(=O)C3CCCO3)nc(N)c2cc1OC (centres undefined) [Alfuzosin] (compound 10 µM) | 0.81
Cc1ccc(OCC(O)C(C)NC(C)C)c2c1CCC2 (centres undefined) [ICI 118,551 (hydrochloride)] (compound 10 µM) | 1.2
O=C1CCC(c2ccccc2)(C2CCN(Cc3ccccc3)CC2)C(=O)N1 (centres undefined) [Benzetimide (hydrochloride)] (compound 10 µM) | 0.5
CCC(=O)NC[C@@H]1C[C@H]1c1cccc2c1CCO2 [Tasimelteon] (compound 10 µM) | -1.06
N=C(N)NCCC[C@H](NC(=O)[C@H](Cc1ccccc1)NC(=O)[C@@H]1CCCN1C(=O)[C@H](CO)NC(=O)[C@H](Cc1ccccc1)NC(=O)CNC(=O)[C@@H]1CCCN1C(=O)[C@@H]1CCCN1C(=O)[C@@H](N)CCCNC(=N)N)C(=O)O [Bradykinin] (compound 10 µM) | -0.14
CCc1cc(/C(C)=N/OCc2ccc(C3CCCCC3)c(C(F)(F)F)c2)ccc1CN1CC(C(=O)O)C1 [Siponimod] (compound 10 µM) | -0.49
OC[C@H]1O[C@@H](n2cnc3c(N[C@@H]4CCc5ccccc54)ncnc32)[C@H](O)[C@@H]1O (compound 10 µM) | 1.19
CCNC1(C(N)=O)CCN(c2ncnc3c2nc(-c2ccccc2Cl)n3-c2ccc(Cl)cc2)CC1 [Otenabant] (compound 10 µM) | -1.75
